# Measured values: PubChem BioAssay
# “And” between values parts separate entries of the source, which are not always exact repeats. Equal entries are not always repeated. Results filed as inconclusive are left out. The source made the active and inactive calls.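 How the source made its calls, unless noted: active means compounds whose cell count with miR-34 switched on is under 0.7 times the count with it off; inactive means the rest.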
# Experiments:
# [1] = tested on: Aerobactin synthetase IucA (Klebsiella pneumoniae); test: inhibition of K. pneumoniae IucA enzyme – biochemical, Tocris library, absorbance (AID 1345561; call rule not given here;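 further: 100% = enzyme without compound and 0% = no enzyme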); details: purified IucA enzyme assay, absorbance (OD) read-out; stronger effect = lower value;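 tested at 8 µM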
# [2] = viability loss in pontine glioma line – cell-based, SU-DIPG-XIII, MIPE4.0, CellTiter-Glo, qHTS, dose response (AID 1347061; cut-off not given, nearly all actives have AC50 up to about 37 µM;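 further: cells exposed to compound for 48 hours before readout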); details: CellTiter-Glo ATP luminescence
# [3] = viability loss in pontine glioma line – cell-based, JHH-DIPG-1, MIPE4.0, CellTiter-Glo, qHTS, dose response (AID 1347062; cut-off not given, nearly all actives have AC50 up to about 27 µM); details: JHH-DIPG-1 viability, CellTiter-Glo ATP luminescence
# [4] = viability loss in pontine glioma line – cell-based, SU-DIPG-IV, MIPE4.0, CellTiter-Glo, qHTS, dose response (AID 1347063; cut-off not given, nearly all actives have AC50 up to about 30 µM;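 further: compound exposure lasted 48 hours before the viability readout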); details: CellTiter-Glo ATP luminescence
# [5] = JHH-DIPG-1 glioma cell viability, MIPE5.0 library, CellTiter-Glo luminescence, qHTS (AID 1347067; cut-off not given, nearly all actives have AC50 up to about 26 µM;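 further: cells exposed to compound for 48 hours before readout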); details: JHH-DIPG-1 glioma viability, CellTiter-Glo ATP luminescence
# [6] = growth inhibition of DIPG cells – cell-based, MIPE5.0 library, qHTS (AID 1347068; cut-off not given, nearly all actives have IC50 up to about 30 µM); details: SU-DIPG-XXV viability
# [7] = viability loss with induced miR-34 in A549 – imaging, A549 dox-inducible miR-34, nuclei and caspase counts, primary screen (AID 1347080); details: A549 miR-34 inducible, Hoechst nuclei count, 48 h
# [8] = galactose survival enhancers in mitochondrial complex I cybrids – cell-based, galactose medium, ATP luminescence, primary screen (AID 1645843;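 active means z-score of at least 1.8 in each of two replicates, scored against plate mean and spread of sample wells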;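 further: positive z means more ATP and so rescue of galactose-driven cybrid death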); details: complex I mutant cybrid cells, 72 h, stronger effect = higher value
# [9] = compounds altering HSF1 focus formation in cells – imaging, Selleck Cancer Library (AID 1347162; in the data active means plate-normalised HSF1 focus index below about 0.46); details: human cells, HSF1 nuclear foci imaging, at 10 µM; SSMD: measured here: HSF1 foci SSMD mean; cell count: measured here: cell number; plate-normalised HSF1 focus index: stronger effect = lower value
# [10] = growth inhibition of DIPG cells – cell-based, MIPE4.0 library, CellTiter-Glo luminescence, qHTS (AID 1347066; cut-off not given, nearly all actives have AC50 up to about 30 µM;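 further: cells exposed to compound for 48 hours before readout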); details: SU-DIPG-VI viability, CellTiter-Glo ATP luminescence
# [11] = P. berghei load reduction in hepatocytes – cell-based, HepG2, luciferase luminescence, HepG2 viability, primary screen (AID 624349; in the data active means parasite load remaining mostly below about 12%, no sharp cut-off; inactive means mostly above about 10%;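 further: 100% = mean of DMSO negative control wells on the same plate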); details: P. berghei liver stage in HepG2, luciferase luminescence, concentration not given here; parasite load remaining: stronger effect = lower value; viability: measured here: HepG2 viability without parasites
# [12] = viability loss in pontine glioma line – cell-based, SU-DIPG-XXV, MIPE5.0, CellTiter-Glo, qHTS, dose response (AID 1347065; cut-off not given, nearly all actives have AC50 up to about 26 µM;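 further: cells exposed to compound for 48 hours before ATP readout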); details: CellTiter-Glo ATP luminescence
# [13] = viability loss in pontine glioma line – cell-based, SU-DIPG-XVII, MIPE5.0, CellTiter-Glo, qHTS, dose response (AID 1347060; cut-off not given, nearly all actives have AC50 up to about 26 µM;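 on AC50: cells exposed to compound for 48 hours before viability readout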); details: CellTiter-Glo ATP luminescence
# [14] = viability loss in pontine glioma line – cell-based, SU-DIPG-XIII, MIPE5.0, CellTiter-Glo, qHTS, dose response (AID 1347064; cut-off not given, nearly all actives have AC50 up to about 23 µM;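 on AC50: cells exposed to compound for 48 hours before the viability read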); details: CellTiter-Glo ATP luminescence
# [15] = MELAS cybrid and Rieske KO viability enhancers – cell-based, MELAS cybrids, Rieske KO mouse fibroblasts, CellTiter-Glo, primary screen (AID 1508586;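 active means mean z-score across replicates of 1.96 or higher in either the MELAS or the Rieske mutant cell line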;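 further: z relative to plate mean and SD of compound and empty wells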); details: low glucose
# [16] = stronger effect = lower value, cell number ratio, induced over uninduced
# [17] = measured here: relative caspase fold change +Dox/-Dox
# [18] = measured here: total cells with miR-34 induction, stronger effect = lower value
# [19] = measured here: total cells without miR-34 induction
# [20] = MELAS cybrid survival, CellTiter-Glo 48 h, stronger effect = higher value
# [21] = Rieske KO mouse fibroblast survival, CellTiter-Glo 72 h
smiles,measurement,setting,value
Nc1ncnc2c1ncn2[C@@H]1O[C@H](CO)C[C@H]1O,remaining activity,[1],110% (inactive)
same,outcome,[2],inactive
same,outcome,[3],inactive
same,outcome,[4],inactive
same,outcome,[5],inactive
same,outcome,[6],inactive
same,fold change,[7]; [16],0.951 (inactive)
same,fold change,[7]; [17],1.64
same,cell count,[7]; [18],9150
same,cell count,[7]; [19],9630
same,z-score,[8],-0.55 (inactive)
COc1ccc(-c2oc3cc(OC)ccc3c2C(=O)c2ccc(C#N)cc2)cc1,remaining activity,[1],104% (inactive)
same,outcome,[2],inactive
same,outcome,[3],inactive
same,fold change,[7]; [16],0.933 (inactive)
same,fold change,[7]; [17],1.26
same,cell count,[7]; [18],7250
same,cell count,[7]; [19],7780
same,SSMD,[9],3.38
same,cell count,[9],6920
same,plate-normalised HSF1 focus index,[9],1.2 (inactive)
same,z-score,[8],0.755 (inactive)
O=C(/C=C/c1c(C(=O)O)[nH]c2cc(Cl)cc(Cl)c12)Nc1ccccc1,remaining activity,[1],87.2% (inactive)
same,outcome,[2],inactive
same,outcome,[3],inactive
same,outcome,[4],inactive
same,outcome,[10],inactive
same,fold change,[7]; [16],0.942 (inactive)
same,fold change,[7]; [17],1.32
same,cell count,[7]; [18],8890
same,cell count,[7]; [19],9440
same,z-score,[8],4.95 (active)
N#C/C(=C(/N)Sc1ccc(N)cc1)c1ccccc1C(F)(F)F,parasite load remaining,[11],62.2% (inactive)
same,viability,[11],76.3%
same,remaining activity,[1],113% (inactive)
same,AC50,[2],18.7 µM (active)
same,outcome,[12],inactive
same,outcome,[10],inactive
same,outcome,[6],inactive
same,fold change,[7]; [16],0.944 (inactive)
same,fold change,[7]; [17],0.995
same,cell count,[7]; [18],5510
same,cell count,[7]; [19],5840
same,z-score,[8],-0.775 (inactive)
CC(C)N(CCC(=O)c1ccc2ccccc2c1)Cc1ccccc1,parasite load remaining,[11],28.5% (inactive)
same,viability,[11],88.8%
same,remaining activity,[1],113% (inactive)
same,AC50,[13],7.42 µM (active)
same,AC50,[14],7.42 µM (active)
same,AC50,[12],6.61 µM (active)
same,AC50,[5],4.17 µM (active)
same,fold change,[7]; [16],1.13 (inactive) and 0.795 (inactive) and 0.953 (inactive)
same,fold change,[7]; [17],1 and 0.533 and 0.643
same,cell count,[7]; [18],10100 and 6810 and 7420
same,cell count,[7]; [19],8940 and 8570 and 7790
same,z-score,[15]; [20],-0.331 (inactive)
same,z-score,[15]; [21],-0.0503
same,z-score,[8],-1.29 (inactive) and -0.82 (inactive)
Clc1ccc(-c2nc3sccn3c2/C=N/OCc2ccc(Cl)c(Cl)c2)cc1,remaining activity,[1],112% (inactive)
same,outcome,[3],inactive
same,outcome,[4],inactive
same,AC50,[14],20.9 µM (active)
same,AC50,[12],23.5 µM (active)
same,outcome,[10],inactive
same,outcome,[5],inactive
same,outcome,[6],inactive
same,fold change,[7]; [16],0.906 (inactive) and 0.897 (inactive)
same,fold change,[7]; [17],1.07 and 1.53
same,cell count,[7]; [18],4600 and 7870
same,cell count,[7]; [19],5080 and 8770
same,z-score,[8],0.06 (inactive)
COc1cc(SC)ccc1C(=O)N1CCC(Cc2ccccc2)CC1,parasite load remaining,[11],38.9% (inactive)
same,viability,[11],67%
same,remaining activity,[1],78.3% (inactive)
same,outcome,[13],inactive
same,outcome,[14],inactive
same,outcome,[12],inactive
same,outcome,[6],inactive
same,fold change,[7]; [16],1.03 (inactive) and 0.864 (inactive)
same,fold change,[7]; [17],0.962 and 1.6
same,cell count,[7]; [18],7280 and 6350
same,cell count,[7]; [19],7040 and 7350
same,z-score,[8],-0.91 (inactive) and -0.635 (inactive)
COc1ccc(Nc2nccc(NCCO)n2)cc1,remaining activity,[1],124% (inactive)
same,outcome,[2],inactive
same,outcome,[3],inactive
same,outcome,[4],inactive
same,outcome,[14],inactive
same,outcome,[12],inactive
same,outcome,[10],inactive
same,outcome,[5],inactive
same,outcome,[6],inactive
same,fold change,[7]; [16],0.983 (inactive) and 0.953 (inactive)
same,fold change,[7]; [17],2.19 and 1.76
same,cell count,[7]; [18],6220 and 9200
same,cell count,[7]; [19],6320 and 9660
same,z-score,[8],-0.315 (inactive)
O=C1c2ccccc2-c2n[nH]c3cccc1c23,parasite load remaining,[11],34% (inactive)
same,viability,[11],81%
same,remaining activity,[1],103% (inactive)
same,outcome,[2],inactive
same,outcome,[3],inactive
same,outcome,[10],inactive
same,z-score,[15]; [20],-0.446 (inactive)
same,z-score,[15]; [21],-0.381
same,z-score,[8],0.03 (inactive) and 0.085 (inactive)
O=Nc1c(-c2c(O)[nH]c3ccccc23)[nH]c2ccccc12,parasite load remaining,[11],33.5% (inactive)
same,viability,[11],168%
same,remaining activity,[1],116% (inactive)
same,fold change,[7]; [16],1.02 (inactive) and 0.941 (inactive) and 1.27 (inactive)
same,fold change,[7]; [17],0.96 and 0.857 and 0.731
same,cell count,[7]; [18],1220 and 814 and 1460
same,cell count,[7]; [19],1200 and 866 and 1140
same,z-score,[8],-1.48 (inactive) and -0.805 (inactive)
CN(CCOc1ccc(-c2ccc3c(c2)OCO3)cc1C(C)(C)C)CC(=O)O,remaining activity,[1],102% (inactive)
same,AC50,[5],23.5 µM (active)
same,outcome,[6],inactive
same,fold change,[7]; [16],0.865 (inactive)
same,fold change,[7]; [17],1.03
same,cell count,[7]; [18],7520
same,cell count,[7]; [19],8690
same,z-score,[8],-0.035 (inactive)
